Test [1] addresses Phospholipid hydroperoxide glutathione peroxidase GPX4 (Homo sapiens) (UniProt P36969). The experiment in a line: Primary qHTS Assay for Inhibitors of Recombinant Selenoprotein Glutathione Peroxidase 4 (GPX4) (AID 1845192). Note: nearly all actives have a fitted effect of over 65% in size. In a few lines:
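GR-coupled readout: 100 nM GR, 1 mM GSH, 0.5 mM NADPH; NADPH fluorescence (ex 340/em 450 nm) read at t=0 and after 15 min RT. GPX4 200 nM, preincubated 30 min with compound; substrate 0.5 mM CHP.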

A short description of test [2]: Quantitative High-Throughput drug screen in 47 multiple myeloma cell lines against the NCATS MIPE library collection: FR4_PLB cell viability assay (AID 1918924; note: nearly all actives have a fitted effect of over 35% in size; note: potency is the fitted concentration of half-maximal effect). Put shortly: (§1)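 CellTiter-Glo luminescence (ATP) after 48 h compound exposure, 37C/5% CO2; 500 cells/well; MIPE 4.0 approved/investigational drugs pinned in; DMSO = 100%, media only = 0% viability.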
A short description of test [3]: Quantitative High-Throughput drug screen in 47 multiple myeloma cell lines against the NCATS MIPE library collection: EJM_DSMZ cell viability assay (AID 1918926; note: nearly all actives have a fitted effect of over 30% in size; note: potency is the fitted concentration of half-maximal effect). Put shortly:
(§2)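 Steps: seed 500 cells per well; pin-transfer MIPE 4.0 library; incubate 48 h at 37C, 5% CO2, humidified; add CellTiter-Glo, 5 min room temperature; read luminescence.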

Test [4] is described as follows: Quantitative High-Throughput drug screen in 47 multiple myeloma cell lines against the NCATS MIPE library collection: AMO1_DSMZ cell viability assay (AID 1918927; note: nearly all actives have a fitted effect of over 30% in size; note: potency is the fitted concentration of half-maximal effect). In a few lines: as §2
Test [5] is described as follows: Quantitative High-Throughput drug screen in 47 multiple myeloma cell lines against the NCATS MIPE library collection: ARP1_JJKsccF8 cell viability assay (AID 1918928; note: nearly all actives have a fitted effect of over 40% in size; note: potency is the fitted concentration of half-maximal effect). Put shortly:
(§3)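 Here, 48 h treatment with MIPE 4.0 agents at 37 °C preceded an ATP luminescence read. Plating density was 500 cells per well.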

Test [6] can be described thus: Quantitative High-Throughput drug screen in 47 multiple myeloma cell lines against the NCATS MIPE library collection: ARD_JJKsccE7 cell viability assay (AID 1918929; note: potency is the fitted concentration of half-maximal effect). Put shortly: as §2
Test [7] in a line: Quantitative High-Throughput drug screen in 47 multiple myeloma cell lines against the NCATS MIPE library collection: KMM1_JCRB cell viability assay (AID 1918960).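 For viability (% of DMSO): 100% = DMSO-treated cells and 0% = medium-only wells.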 Note: nearly all actives have a fitted effect of over 30% in size. Note: potency is the fitted concentration of half-maximal effect. Put shortly:
as §3

Test [8] in a line: Quantitative High-Throughput drug screen in 47 multiple myeloma cell lines against the NCATS MIPE library collection: INA6_PLB cell viability assay (AID 1918965; note: nearly all actives have a fitted effect of over 55% in size; note: potency is the fitted concentration of half-maximal effect). In a few lines:
(§4)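 Myeloma cells (500 per well) were exposed to MIPE 4.0 compounds by pin transfer and incubated 48 hours at 37C, 5% CO2. Viability was read as ATP by CellTiter-Glo luminescence, normalised to DMSO (100%) and media-only (0%) wells.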

Test [9] can be described thus: Quantitative High-Throughput drug screen in 47 multiple myeloma cell lines against the NCATS MIPE library collection: JJN3_DSMZ cell viability assay (AID 1918966; note: nearly all actives have a fitted effect of over 50% in size; note: potency is the fitted concentration of half-maximal effect). In a few lines: as §2
Test [10] can be described thus: Quantitative High-Throughput drug screen in 47 multiple myeloma cell lines against the NCATS MIPE library collection: Delta47_JCRB cell viability assay (AID 1918925; note: nearly all actives have a fitted effect of over 45% in size; note: potency is the fitted concentration of half-maximal effect). Put shortly:
as §2

A short description of test [11]: Quantitative High-Throughput drug screen in 47 multiple myeloma cell lines against the NCATS MIPE library collection: JIM3_ECACC cell viability assay (AID 1918963; note: nearly all actives have a fitted effect of over 35% in size; note: potency is the fitted concentration of half-maximal effect). Put shortly:
as §1

Test [12] can be described thus: Quantitative High-Throughput drug screen in 47 multiple myeloma cell lines against the NCATS MIPE library collection: Karpas417_ECACC cell viability assay (AID 1918961). Note: potency is the fitted concentration of half-maximal effect. Particulars: Karpas417 myeloma viability, CellTiter-Glo ATP luminescence, 48 h; viability (% of DMSO): at 45.8 µM (top of the series). In a few lines: as §4
Test [13] in a line: Quantitative High-Throughput drug screen in 47 multiple myeloma cell lines against the NCATS MIPE library collection: JIM1_ECACC cell viability assay (AID 1918964; note: potency is the fitted concentration of half-maximal effect). Put shortly:
as §2

The nature of test [14]: Quantitative High-Throughput drug screen in 47 multiple myeloma cell lines against the NCATS MIPE library collection: H1112_PLB cell viability assay (AID 1918967; note: nearly all actives have a fitted effect of over 30% in size; note: potency is the fitted concentration of half-maximal effect). Put shortly: as §2
A short description of test [15]: Quantitative High-Throughput drug screen in 47 multiple myeloma cell lines against the NCATS MIPE library collection: Karpas620_DSMZ cell viability assay (AID 1918959). Note: nearly all actives have a fitted effect of over 30% in size. Note: potency is the fitted concentration of half-maximal effect. In a few lines:
as §1

The nature of test [16]: Quantitative High-Throughput drug screen in 47 multiple myeloma cell lines against the NCATS MIPE library collection: KHM11_PLB cell viability assay (AID 1918962). Note: nearly all actives have a fitted effect of over 35% in size. Note: potency is the fitted concentration of half-maximal effect. In a few lines:
as §1

Results on 18 compounds are retold here after PubChem BioAssay (NCATS).

Records with an inconclusive call do not appear. Calls of active or inactive are those of the source. Calls come from the whole dose curve; as a rule, active = well fitted curve in the direction sought with a large enough effect; inconclusive = small, poorly fitted or top-dose-only effect, or another doubt; inactive = no such curve, though single readings can be large; an effect the other way counts as inactive or inconclusive.

Sequence of Phospholipid hydroperoxide glutathione peroxidase GPX4 (Homo sapiens) (P36969 whole entry, looked up): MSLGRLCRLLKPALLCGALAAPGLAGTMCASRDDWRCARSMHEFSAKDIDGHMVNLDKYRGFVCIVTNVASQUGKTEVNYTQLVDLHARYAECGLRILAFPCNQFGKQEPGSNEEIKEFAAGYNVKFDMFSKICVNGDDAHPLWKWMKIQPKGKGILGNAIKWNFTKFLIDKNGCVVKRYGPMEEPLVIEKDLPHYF

`CC(CCc1ccc(O)cc1)NCCc1ccc(O)c(O)c1` (stereo unspecified): in test [1], the Potency entry was “inactive”. In addition, the Potency in test [2] is 23.5 µM (active); in [3], 20.9 µM (active); in test [4], 18.7 µM (active); in test [5], 20.9 µM (active); in test [6], 16.6 µM (active); in test [7], 29.6 µM (active). In addition, the Potency in test [8] is 18.7 µM (active); in test [9], 14.8 µM (active).
As to `NC12CC3CC(CC(C3)C1)C2`, the Potency entry in test [1], in [2], in [11] and in test [9] was “inactive” in each case. Besides, the Potency in [10] is 16.6 µM (active); in test [8], 26.4 µM (active).
For `Cc1cn([C@H]2C[C@H](N=[N+]=[N-])[C@@H](CO)O2)c(=O)[nH]c1=O`, the Potency entry in test [1], in [2], in test [4], in test [5], in [6] and in [7] was “inactive” throughout. Besides, in test [13], the Potency entry was “inactive”. For the same compound, the Potency is 7.43 µM (active) in test [3], 26.4 µM (active) in test [11], 5.26 µM (active) in test [9] and 23.5 µM (active) in test [14]. The viability (% of DMSO) in test [12] was 84.8% (active).
Consider `COc1cc2c(c(OC)c1OC)-c1ccc(OC)c(=O)cc1[C@@H](NC(C)=O)CC2`, for which the Potency result in test [1], in test [2], in test [3], in [4], in test [6] and in [15] was “inactive” in each case. Also, the Potency entry in test [7], in [11], in [13] and in test [8] was “inactive” in each case. Also, the Potency in test [12] is 0.0033 µM (active).
`Nc1ccn([C@H]2CC[C@@H](CO)O2)c(=O)n1`: the Potency result in test [1], in test [2], in test [10], in test [4], in [5] and in test [6] was “inactive” each time. In addition, the Potency result in test [15], in test [7], in [12] and in test [14] was “inactive” throughout. The Potency in test [11] was 26.4 µM (active).
Regarding `CC(C)(C)C(=O)Oc1ccc(S(=O)(=O)Nc2ccccc2C(=O)NCC(=O)O)cc1`, the Potency entry in test [1], in [2], in [4], in test [5], in test [6] and in [15] was “inactive” throughout. In addition, the Potency result in test [11] and in test [13] was “inactive” in each case. In addition, the Potency in [14] is 18.7 µM (active).
Turning to `CC(C)NCC(O)COc1ccc(CCOCC2CC2)cc1` (stereo unspecified), the Potency result in [1], in [2], in test [10], in test [7], in [12] and in test [16] was “inactive” throughout. The Potency entry in [11], in test [13], in test [8] and in test [14] was “inactive” throughout.
Regarding `Nc1nnc(-c2cccc(Cl)c2Cl)c(N)n1`, the Potency result in [1], in test [2], in test [3], in [5] and in test [13] was “inactive” in each case. The Potency in [10] is 23.5 µM (active).
With `CC(C(=O)O)c1cccc(C(=O)c2ccccc2)c1` (stereo unspecified), the Potency result in test [1], in test [2], in [4] and in test [7] was “inactive” in each case. Also, the Potency is 20.9 µM (active) in test [10], 18.7 µM (active) in [16] and 18.7 µM (active) in test [14].
With `CCCNCC(O)COc1ccccc1C(=O)CCc1ccccc1` (stereo unspecified), the Potency entry in test [1], in [2], in test [5], in test [11], in test [9] and in test [14] was “inactive” each time.
`CN1CCN(C2=Nc3cc(Cl)ccc3Nc3ccccc32)CC1`: the Potency entry in test [1], in test [2], in test [3], in test [5] and in test [13] was “inactive” in each case. For the same compound, the Potency in [10] was 20.9 µM (active); in [7], 16.6 µM (active).
Consider `CCc1cccc2c3c([nH]c12)C(CC)(CC(=O)O)OCC3` (stereo unspecified), for which the Potency result in test [1], in [10], in test [3], in [4], in test [5] and in test [6] was “inactive” in each case. For the same compound, the Potency result in test [15], in test [7], in [12], in test [16], in [11] and in test [8] was “inactive” each time. The Potency entry in test [14] was “inactive”.
`COc1ccccc1OCC(O)CN1CCN(CC(=O)Nc2c(C)cccc2C)CC1` (stereo unspecified): the Potency entry in test [1], in test [2], in test [3], in [4], in test [5] and in test [6] was “inactive” throughout. The Potency result in test [7], in test [11], in test [13], in [8] and in test [14] was “inactive” each time.
Consider `Nc1c2c(nc3ccccc13)CCCC2`, for which the Potency entry in test [1], in [2], in test [3], in test [6], in test [7] and in test [11] was “inactive” each time. Besides, the Potency entry in [13] and in test [14] was “inactive” each time. Moreover, in test [9], the Potency is 5.26 µM (active).
Regarding `Clc1ccc2nsnc2c1NC1=NCCN1`, the Potency entry in [1], in test [2], in test [3], in [7], in [11] and in [8] was “inactive” throughout. The Potency result in test [14] was “inactive”.
`CN(C)c1nc(N(C)C)nc(N(C)C)n1`: the Potency result in [1], in test [2], in [10], in test [3], in [4] and in test [6] was “inactive” in each case. The Potency result in test [7], in test [12], in [16], in [11] and in test [14] was “inactive” each time.
`NCCc1cnc[nH]1`: the Potency result in [1], in [2], in test [4], in [5], in test [6] and in test [7] was “inactive” throughout. The Potency entry in [8], in test [9] and in [14] was “inactive” in each case. Also, the Potency is 14.8 µM (active) in [3] and 0.0148 µM (active) in test [15].
As to `O=C(c1ccc(OCCN2CCCCC2)cc1)c1c(-c2ccc(O)cc2)sc2cc(O)ccc12`, the Potency entry in test [1] was “inactive”. Also, the Potency in test [2] was 26.4 µM (active); in [10] it was 23.5 µM (active); in test [4], 20.9 µM (active); in [6], 26.4 µM (active); in test [7] it was 20.9 µM (active); in test [12], 18.7 µM (active). Further, the results for the Potency in test [13], in [8] and in test [9] were 37.2 µM (active), 18.7 µM (active) and 20.9 µM (active), respectively.
